{"source": "the supplement of paper PMC12636033", "note": "± gives the standard deviation of the averaged measurements. Over roughly 33,000 sequences, “E-score (rank enrichment, -0.5 to 0.5)” has its median near -0.0068; the highest 2% begin near 0.24. For the sample, the highest values were picked, then their nearest neighbours and some sequences at random.", "data": [{"system": "muMax20 (Max(13-93) K31hArg/K57hArg, M65Nle)", "assay": "PBM 8-mer E-score (E-score (rank enrichment, -0.5 to 0.5)); higher = stronger preferential binding", "protocol": "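Protein binding microarray (universal PBM chip covering all 10-mers in fixed probe flanks) with chemically synthesized human Max(13-93) bHLH-LZ analogs (not full-length Max) bearing noncanonical residues (hArg, Tha, Aib, Nle at 65) and aromatic Cys staples. Read-out per 8-mer (and its reverse complement): E-score (rank-based enrichment, -0.5 to 0.5) and Z-score of median probe intensity.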", "values": [{"sequence": "CCAAAACC", "PBM 8-mer E-score": "0.122 ± 0.057"}, {"sequence": "CATGAATA", "PBM 8-mer E-score": "0.192 ± 0.13"}, {"sequence": "GTAATTTA", "PBM 8-mer E-score": "0.0797 ± 0.016"}, {"sequence": "CTCCAAGC", "PBM 8-mer E-score": "-0.018 ± 0.00052"}, {"sequence": "CATGCACG", "PBM 8-mer E-score": "0.183 ± 0.026"}, {"sequence": "GAATTCCA", "PBM 8-mer E-score": "0.017 ± 0.13"}, {"sequence": "ATAGATGA", "PBM 8-mer E-score": "0.0906 ± 0.033"}, {"sequence": "AGAATCGA", "PBM 8-mer E-score": "-0.018 ± 0.077"}, {"sequence": "ATTACTCC", "PBM 8-mer E-score": "0.182 ± 0.07"}, {"sequence": "ACGTGATG", "PBM 8-mer E-score": "0.294 ± 0.05"}, {"sequence": "CGATATAA", "PBM 8-mer E-score": "0.267 ± 0.016"}, {"sequence": "CTACTACA", "PBM 8-mer E-score": "0.146 ± 0.08"}, {"sequence": "ATAATTTA", "PBM 8-mer E-score": "0.244 ± 0.038"}, {"sequence": "CAAACAAA", "PBM 8-mer E-score": "0.185 ± 0.03"}, {"sequence": "CAGTAGAC", "PBM 8-mer E-score": "-0.021 ± 0.044"}, {"sequence": "ATAACATC", "PBM 8-mer E-score": "0.249 ± 0.13"}, {"sequence": "CCTATATC", "PBM 8-mer E-score": "-0.0516 ± 0.071"}, {"sequence": "ACCCAATA", "PBM 8-mer E-score": "0.132 ± 0.054"}, {"sequence": "AAACCCAA", "PBM 8-mer E-score": "0.265 ± 0.0051"}, {"sequence": "GTAATATA", "PBM 8-mer E-score": "0.267 ± 0.012"}, {"sequence": "ATATAAGA", "PBM 8-mer E-score": "0.262 ± 0.064"}, {"sequence": "CATAATGA", "PBM 8-mer E-score": "0.0649 ± 0.033"}, {"sequence": "CCTACAAC", "PBM 8-mer E-score": "0.13 ± 0.0096"}, {"sequence": "CAGTGGGG", "PBM 8-mer E-score": "-0.0911 ± 0.22"}, {"sequence": "GACGTTGA", "PBM 8-mer E-score": "0.0147 ± 0.11"}, {"sequence": "AATATTAT", "PBM 8-mer E-score": "0.25 ± 0.026"}, {"sequence": "GCGACACA", "PBM 8-mer E-score": "-0.067 ± 0.12"}, {"sequence": "AAGTTATA", "PBM 8-mer E-score": "0.156 ± 0.018"}, {"sequence": "AGAAAGAT", "PBM 8-mer E-score": "0.061 ± 0.093"}, {"sequence": "GAAACAAC", "PBM 8-mer E-score": "0.00284 ± 0.071"}, {"sequence": "CGTTATAA", "PBM 8-mer E-score": "0.133 ± 0.02"}, {"sequence": "TCGGGTAA", "PBM 8-mer E-score": "0.00741 ± 0.027"}, {"sequence": "ACTTCAAC", "PBM 8-mer E-score": "0.11 ± 0.041"}, {"sequence": "AGGGCGAT", "PBM 8-mer E-score": "-0.119 ± 0.015"}, {"sequence": "TACGATAA", "PBM 8-mer E-score": "0.247 ± 0.0037"}, {"sequence": "ATGCCCAG", "PBM 8-mer E-score": "-0.219 ± 0.063"}, {"sequence": "AATATTGT", "PBM 8-mer E-score": "0.256 ± 0.006"}, {"sequence": "CATAATAC", "PBM 8-mer E-score": "0.26 ± 0.066"}, {"sequence": "GAGGTGGA", "PBM 8-mer E-score": "-0.138 ± 0.1"}, {"sequence": "ACCACCGC", "PBM 8-mer E-score": "-0.0018 ± 0.023"}, {"sequence": "CTAAAGCA", "PBM 8-mer E-score": "0.0825 ± 0.012"}, {"sequence": "ACTACAAC", "PBM 8-mer E-score": "0.268 ± 0.024"}, {"sequence": "CAAAAAAC", "PBM 8-mer E-score": "0.21 ± 0.017"}, {"sequence": "CCACGCGG", "PBM 8-mer E-score": "0.416 ± 0.005"}, {"sequence": "GAACGTGA", "PBM 8-mer E-score": "-0.00796 ± 0.078"}, {"sequence": "AGCGATTC", "PBM 8-mer E-score": "-0.0904 ± 0.024"}, {"sequence": "CCCCCTCG", "PBM 8-mer E-score": "-0.0378 ± 0.01"}, {"sequence": "ACGCTACA", "PBM 8-mer E-score": "0.255 ± 0.047"}, {"sequence": "ACATGCTA", "PBM 8-mer E-score": "0.164 ± 0.071"}, {"sequence": "AAGTATGA", "PBM 8-mer E-score": "0.071 ± 0.059"}, {"sequence": "AAGCGGCG", "PBM 8-mer E-score": "-0.253 ± 0.0057"}, {"sequence": "ACATCATC", "PBM 8-mer E-score": "0.166 ± 0.041"}, {"sequence": "GCCTGTTA", "PBM 8-mer E-score": "0.0517 ± 0.1"}, {"sequence": "ACATTGTG", "PBM 8-mer E-score": "0.144 ± 0.17"}, {"sequence": "CGTAGTAA", "PBM 8-mer E-score": "0.104 ± 0.053"}, {"sequence": "AATGTCTC", "PBM 8-mer E-score": "0.00715 ± 0.052"}, {"sequence": "CCGGTGAC", "PBM 8-mer E-score": "-0.252 ± 0.12"}, {"sequence": "ATCAACAT", "PBM 8-mer E-score": "0.241 ± 0.022"}, {"sequence": "ACGACTCA", "PBM 8-mer E-score": "-0.0769 ± 0.055"}, {"sequence": "GATGTGAC", "PBM 8-mer E-score": "-0.206 ± 0.059"}, {"sequence": "CAAAGGCC", "PBM 8-mer E-score": "0.0435 ± 0.035"}, {"sequence": "ACGTGCAT", "PBM 8-mer E-score": "0.33 ± 0.053"}, {"sequence": "GTTAACTA", "PBM 8-mer E-score": "0.213 ± 0.0029"}, {"sequence": "AGACCAGA", "PBM 8-mer E-score": "-0.0423 ± 0.084"}, {"sequence": "AGCATAAA", "PBM 8-mer E-score": "0.158 ± 0.013"}, {"sequence": "AATTAAAC", "PBM 8-mer E-score": "0.268 ± 0.072"}, {"sequence": "ATAAAGTA", "PBM 8-mer E-score": "0.228 ± 0.048"}, {"sequence": "CGTAAATA", "PBM 8-mer E-score": "0.0359 ± 0.08"}, {"sequence": "CGCTTCAC", "PBM 8-mer E-score": "-0.106 ± 0.011"}, {"sequence": "ACGGTGCT", "PBM 8-mer E-score": "-0.0206 ± 0.018"}, {"sequence": "ATGCCCGG", "PBM 8-mer E-score": "-0.241 ± 0.076"}, {"sequence": "ATTGAGAC", "PBM 8-mer E-score": "-0.0808 ± 0.13"}, {"sequence": "GTTAGTTA", "PBM 8-mer E-score": "0.251 ± 0.048"}, {"sequence": "TGTATTAA", "PBM 8-mer E-score": "0.184 ± 0.096"}, {"sequence": "CGGTTCCA", "PBM 8-mer E-score": "-0.282 ± 0.0036"}, {"sequence": "GCCGCCCC", "PBM 8-mer E-score": "-0.0538 ± 0.0099"}, {"sequence": "ATCTCTCC", "PBM 8-mer E-score": "-0.0165 ± 0.16"}, {"sequence": "CATACATA", "PBM 8-mer E-score": "0.163 ± 0.068"}, {"sequence": "ATAAAGCA", "PBM 8-mer E-score": "0.243 ± 0.037"}, {"sequence": "TAGAAGAA", "PBM 8-mer E-score": "-0.0576 ± 0.025"}, {"sequence": "GGAATATA", "PBM 8-mer E-score": "0.0712 ± 0.077"}, {"sequence": "ACGACACA", "PBM 8-mer E-score": "-0.0466 ± 0.022"}, {"sequence": "ACATACGC", "PBM 8-mer E-score": "0.078 ± 0.081"}, {"sequence": "CACAATAA", "PBM 8-mer E-score": "0.151 ± 0.0047"}, {"sequence": "ACGGTTCA", "PBM 8-mer E-score": "-0.138 ± 0.047"}, {"sequence": "ACAATACT", "PBM 8-mer E-score": "0.174 ± 0.049"}, {"sequence": "CGGCGGAC", "PBM 8-mer E-score": "-0.282 ± 0.091"}, {"sequence": "AGCCTCAA", "PBM 8-mer E-score": "-0.0979 ± 0.089"}, {"sequence": "ACCAGTTG", "PBM 8-mer E-score": "-0.0933 ± 0.12"}, {"sequence": "CATGTGGG", "PBM 8-mer E-score": "0.309 ± 0.033"}, {"sequence": "CCACAACA", "PBM 8-mer E-score": "-0.0271 ± 0.0066"}, {"sequence": "AGATGTAT", "PBM 8-mer E-score": "0.177 ± 0.041"}, {"sequence": "CCGTGGCA", "PBM 8-mer E-score": "-0.149 ± 0.013"}, {"sequence": "CAAATGTA", "PBM 8-mer E-score": "0.195 ± 0.11"}, {"sequence": "ATCCTCAT", "PBM 8-mer E-score": "-0.11 ± 0.076"}, {"sequence": "GTTATATA", "PBM 8-mer E-score": "0.25 ± 0.023"}, {"sequence": "AAGATGTA", "PBM 8-mer E-score": "0.237 ± 0.094"}, {"sequence": "CTACTATC", "PBM 8-mer E-score": "0.132 ± 0.0082"}, {"sequence": "CCACCAAG", "PBM 8-mer E-score": "-0.0933 ± 0.014"}, {"sequence": "AAAAGCAG", "PBM 8-mer E-score": "-0.0145 ± 0.05"}, {"sequence": "AGTGGCCC", "PBM 8-mer E-score": "-0.0606 ± 0.016"}, {"sequence": "AGACCTGG", "PBM 8-mer E-score": "-0.177 ± 0.069"}, {"sequence": "ACATGCAA", "PBM 8-mer E-score": "0.16 ± 0.046"}, {"sequence": "TCGTGCAA", "PBM 8-mer E-score": "0.0413 ± 0.0064"}, {"sequence": "CTTATATA", "PBM 8-mer E-score": "0.226 ± 0.043"}, {"sequence": "CCATGCTC", "PBM 8-mer E-score": "0.0121 ± 0.13"}, {"sequence": "GTTGTTTA", "PBM 8-mer E-score": "0.32 ± 0.063"}, {"sequence": "CCACATGA", "PBM 8-mer E-score": "0.225 ± 0.1"}, {"sequence": "GAAAACCC", "PBM 8-mer E-score": "0.11 ± 0.0093"}, {"sequence": "ATGTTGCA", "PBM 8-mer E-score": "0.122 ± 0.029"}, {"sequence": "AAAAACAC", "PBM 8-mer E-score": "0.283 ± 0.042"}, {"sequence": "CCGAGCGA", "PBM 8-mer E-score": "-0.223 ± 0.081"}]}]}
